{"source": "PubChem BioAssay (NCI)", "note": "Compounds without any hit were thinned out: in the full panel of roughly 83,000, 20% have a hit.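 The endpoint reported here, percent growth, reads 100 for growth as untreated, 0 for no net growth and -100 for all cells dead.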 Unmarked numbers belong to inactive results. Activity calls are given as the source filed them."}
{"system": "NCI-H460 lung", "test": "NCI-60 one-dose screen, 48 h (100 = growth as untreated, 0 = no growth, -100 = all killed)", "details": "10 µM unless noted", "description": "Growth inhibition of the NCI-H460 human Non-Small Cell Lung tumor cell line is measured as a screen for anti-cancer activity. Cells are grown in 96 well plates and exposed to the test compound for 48 hours. Compounds are tested at a single concentration, which is 10^-5 M for most compounds. The reported endpoint is percent growth (GI% or GIPRCNT), where numbers from 0 - 100% represent growth inhibition, and numbers from -100% - 0 represent cell death. For example, a value of 40 represents 60% growth inhibition. A value of 0 means no net growth occurred over the course of the experiment. A value of -40 indicates 40% of cells at the beginning of the experiment died by the end of the experiment. A value of -100 means all cells are dead at the end of the experiment.\nNCI-60 Human Tumor Cell Lines Screen was performed using the standard one-dose NCI protocol, which is described in more detail at https://dtp.cancer.gov/discovery_development/nci-60/default.htm.\nCompounds with GIPRCNT values below 10 were considered active. Activity score was based on GIPRCNT using the following formula: […]\nScore is 0 for GIPRCNT values of 100 or above, 50 for GIPRCNT values of 0, and 100 for GIPRCNT values of -100."}
{"smiles": "CC(CCCC(=O)O)c1ccoc1", "note": "(stereo not given)", "growth": "110%"}
{"smiles": "Cc1ccc(-c2cc3c(SCC(=O)Nc4cc(C(F)(F)F)ccc4Cl)nccn3n2)cc1", "growth": "14.2%"}
{"smiles": "N#Cc1ccc(-n2nnc3ccccc32)cc1C#N", "growth": "107%"}
{"smiles": "COc1cc(Nc2c(C#N)cnc3cc(OCCCN4CCN(C)CC4)c(OC)cc23)c(Cl)cc1Cl", "growth": "38.6%"}
{"smiles": "Cc1nc(Nc2n[nH]c3c2CN(C(=O)N[C@H](CN(C)C)c2ccccc2)C3(C)C)c2sccc2n1", "growth": "-42.8% (active)"}
{"smiles": "COC(=O)N[C@@H](C)CNc1nccc(-c2cn(C(C)C)nc2-c2cc(Cl)cc(NS(C)(=O)=O)c2F)n1", "growth": "91.2%"}
{"smiles": "Cc1c(Cn2c(C)nc3c(C(=O)O)cc(N4CCOCC4)cc32)cccc1C(F)(F)F", "growth": "102%"}
{"smiles": "Cc1cc2c(-c3nc4ccccn4c3N)c(O)c(O)cc2c(O)c1-c1c(C)cc2c(-c3nc4ccccn4c3N)c(O)c(O)cc2c1O", "growth": "7% (active)"}
{"smiles": "C=CCC(=O)N[C@H](/C=C/C(=O)O)Cc1ccc(-c2cc(Cl)cc(Cl)c2)cc1", "growth": "99.6%"}
{"smiles": "O=C(NC[C@H](O)CO)c1ccncc1Nc1ccc(I)cc1F", "growth": "53.2%"}
{"smiles": "CCN(CC)CCNC(=O)c1c(C)[nH]c(/C=C2\\C(=O)Nc3ccc(F)cc32)c1C", "growth": "1.9% (active)"}
{"smiles": "O=C(COc1ccc(/C=C2\\Cc3ccc(Cl)cc3C2=O)cc1)Nc1nccs1", "growth": "95.2%"}
{"smiles": "Cc1c(NC(=O)OC[C@@H]2COCCN2)cn2ncnc(Nc3ccc4c(cnn4Cc4cccc(F)c4)c3)c12", "growth": "4.49% (active)"}
{"smiles": "Cc1ccc(NC(=O)c2ccc(CN3CCN(C)CC3)cc2)cc1Nc1nc(-c2cccnc2)cs1", "growth": "40.3%"}
{"smiles": "COc1ccc2c(c1)cn1c3ccc(O)cc3nc(N)c21", "growth": "8.48% (active)"}
{"smiles": "CC12O[C@H](C[C@@H](OC(=O)CCC(=O)O)[C@H]1O)n1c3ccccc3c3c4c(c5c6ccccc6n2c5c31)C(=O)NC4=O", "growth": "20.2%"}
{"smiles": "COc1ccc2c(OCc3nnc4ccc(-c5ccccc5)nn34)ccnc2c1", "growth": "110% [2.5 µM]"}
{"smiles": "COc1cc(C(=O)NNC(=O)c2ccc(NC(=O)CCl)cc2)cc(OC)c1OC", "growth": "99.5%"}
{"smiles": "COc1ccc2c(CCc3ccc(Cl)cc3)c3[n+](cc2c1OC)CCc1cc2c(cc1-3)OCO2", "growth": "10.6%"}
{"smiles": "CC(=Nc1ccccc1)C1=C(O)C(Cc2ccc(O)cc2)NC1=O", "note": "(stereo not given)", "growth": "4.41% (active)"}
{"smiles": "CCOC(=O)C1=C(C)NC(=O)NC1c1cc(=O)oc2ccc(C)cc12", "note": "(stereo not given)", "growth": "108%"}
{"smiles": "Cn1cnc(-c2cc3nccc(Oc4ccc(NC(=S)NC(=O)Cc5ccccc5)cc4F)c3s2)c1", "growth": "93.5%"}
{"smiles": "COC(=O)[C@H](Cc1ccc(O)cc1)NC(=O)[C@@H](OC)[C@@H]1Cc2cc3cc(OC4CC(OC5CC(O)C(O)C(C)O5)C(O)C(C)O4)c(C)c(O)c3c(O)c2C(=O)[C@H]1OC1CC(OC2CC(OC3CC(C)(O)C(O)C(C)O3)C(O)C(C)O2)C(O)C(C)O1", "note": "(stereo not given in full)", "growth": "6.99% (active)"}
{"smiles": "Cn1cnc2c(F)c(Nc3ccc(Br)cc3F)c(C(=O)NOCCO)cc21", "growth": "62.6%"}
{"smiles": "CCOC(=O)C1=C(C)N=C2Sc3cccc(OC)c3N2[C@H]1c1ccccn1", "growth": "105%"}
{"smiles": "COc1cc2c(cc1OCCCN1Cc3ccc(OCCCCC(=O)N4CCC(CCN5CCCC5)CC4)cc3C1)N=C(N)C21CCCC1", "growth": "102%"}
{"smiles": "COc1ccc(C(=O)N2c3ccccc3Sc3ccccc32)c(F)c1", "growth": "12%"}
{"smiles": "CCCCCCCCCNCCCCCCCCC", "growth": "103%"}
{"smiles": "Cc1cc(C)n(CC(=O)Nc2ccc(-c3nc4ccccc4s3)cc2)n1", "growth": "102%"}
{"smiles": "CCN(CC)CCNc1ccc(N=Nc2cnc3ccccc3c2)c2ccccc12", "growth": "-78.8% (active)"}
{"smiles": "O=C1/C(=C\\c2cccc(OCCCCCOc3ccc(Cl)cc3)c2)N=C2SCCCN12", "growth": "60.7%"}
{"smiles": "COC(=O)CCCNc1c(-c2c(O)c(O)cc3c(O)c(-c4c(C)cc5c(-c6nc7ccccn7c6NCCCC(=O)OC)c(O)c(O)cc5c4O)c(C)cc23)nc2ccccn12", "growth": "6.59% (active)"}
{"smiles": "CC(C)(C)c1cnc(CSc2cnc(NC(=O)C3CCNCC3)s2)o1", "growth": "2.67% (active)"}
{"smiles": "COC(=O)[C@]12CC[C@@H](C)[C@H](C)[C@@H]1C1=CC[C@@H]3[C@@]4(C)C[C@@H](OC(=O)/C=C/c5ccccc5)[C@H](O)[C@@](C)(CO)[C@@H]4[C@H](O)C[C@@]3(C)[C@]1(C)CC2", "growth": "-39.6% (active)"}
{"smiles": "CN(c1ncccc1CNc1nc(Nc2ccc3c(c2)CC(=O)N3)ncc1C(F)(F)F)S(C)(=O)=O", "growth": "-36.9% (active)"}
{"smiles": "O=C(NOC[C@H](O)CO)c1ccc(F)c(F)c1Nc1ccc(I)cc1F", "growth": "54%"}
{"smiles": "CC1(/C=N/NC(N)=S)NC(=O)NC1=O", "note": "(stereo not given)", "growth": "105%"}
{"smiles": "CC(C)(C)C(=O)OCOP(=O)(OCOC(=O)C(C)(C)C)C1CCCN(OC(=O)c2ccccc2)C1=O", "note": "(stereo not given)", "growth": "15.6%"}
{"smiles": "COc1ccc(F)c(F)c1C(=O)c1cnc(NC2CCN(S(C)(=O)=O)CC2)nc1N", "growth": "3.3% (active)"}
{"smiles": "Cc1cc(O)cc(-c2c(-c3ccnc(-c4cccnc4)c3)cnn2C)c1", "growth": "67.4%"}
